According to PubChem BioAssay AID1159580 (chemical genetic matrix, 2015):
About 2,000 (36%) of roughly 5,500 compounds were called active. Another 18% or so got no clear call; they are omitted. No stated cut-off is given here; in the data, active means normalized growth mostly below about 0.91 (no sharp cut-off); inconclusive means no clear call, values can overlap the other calls; inactive means mostly above about 0.92. Some of the results follow.

Assay: chemical genetic growth profiling, strain panel (AID 1159580);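 further: tested at 20 µM; growth read once vehicle control cultures reached saturation at 30 °C; 1 = growth at the plate median or of vehicle wells; lower values mean less growth of the strain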
Conditions: growth OD
[1] = S. cerevisiae deletion strains, locus YDL101C, strain DUN1, active compounds read low
[2] = S. cerevisiae deletion strains, locus YHR030C, strain SLT2, active compounds read low

Measured: normalized growth

COc1ccc(-c2ccnc(SCC(=O)NCCSCc3ccco3)n2)cc1
inactive: S. cerevisiae deletion strains, locus YAL013W, strain DEP1, active compounds read low 1.01 | S. cerevisiae deletion strains, locus YBR229C, strain ROT2, active compounds read low 0.998 | S. cerevisiae deletion strains, locus YCL061C, strain MRC1, active compounds read low 1.01 | [1] 1 | S. cerevisiae deletion strains, locus YDR150W, strain NUM1, active compounds read low 0.991 | S. cerevisiae deletion strains, locus YEL061C, strain CIN8, active compounds read low 1 | S. cerevisiae deletion strains, locus YGR078C, strain PAC10, active compounds read low 1.01 | [2] 1.09 | S. cerevisiae deletion strains, locus YHR087W, strain rtc3, active compounds read low 0.998 | S. cerevisiae deletion strains, locus YJL187C, strain SWE1, active compounds read low 1.02 | S. cerevisiae deletion strains, locus YJR043C, strain POL32, active compounds read low 1 | S. cerevisiae deletion strains, locus YJR075W, strain HOC1, active compounds read low 0.991 | S. cerevisiae deletion strains, locus YLR039C, strain RIC1, active compounds read low 0.999 | S. cerevisiae deletion strains, locus YLR058C, strain SHM2 (second series), active compounds read low 1 | S. cerevisiae deletion strains, locus YLR085C, strain ARP6, active compounds read low 0.98 | S. cerevisiae deletion strains, locus YLR262C, strain YPT6, active compounds read low 1.03 | S. cerevisiae deletion strains, locus YML094W, strain GIM5, active compounds read low 1 | S. cerevisiae deletion strains, locus YMR219W, strain ESC1, active compounds read low 1.01 | S. cerevisiae deletion strains, locus YMR263W, strain SAP30, active compounds read low 1.01 | S. cerevisiae deletion strains, locus YMR307W, strain GAS1, active compounds read low 0.993 | S. cerevisiae deletion strains, locus YNL128W, strain TEP1, active compounds read low 0.999 | S. cerevisiae deletion strains, locus YNL153C, strain GIM3, active compounds read low 1.02 | S. cerevisiae deletion strains, locus YNL298W, strain CLA4 (second series), active compounds read low 1.01 | S. cerevisiae deletion strains, locus YNL322C, strain KRE1, active compounds read low 1.01 | S. cerevisiae deletion strains, locus YNR030W, strain Alg12, active compounds read low 1.01 | S. cerevisiae deletion strains, locus YOL006C, strain TOP1, active compounds read low 1.03 | S. cerevisiae deletion strains, locus YPL055C, strain LGE1, active compounds read low 1.02 | S. cerevisiae deletion strains, locus YPL241C, strain CIN2, active compounds read low 1.01 | S. cerevisiae deletion strains, locus YPR135W, strain CTF4, active compounds read low 1.03 | S. cerevisiae strains, strain wild type, active compounds read low 1

O=C(NCCSCc1cccc(C(F)(F)F)c1)Nc1cccc(C(F)(F)F)c1
inactive: S. cerevisiae deletion strains, locus YAR019C, strain CDC15, active compounds read low 0.999 | S. cerevisiae deletion strains, locus YBL105C, strain PKC1, active compounds read low 1 | S. cerevisiae deletion strains, locus YBR135W, strain CKS1, active compounds read low 0.994 | S. cerevisiae deletion strains, locus YBR136W, strain MEC1, active compounds read low 0.998 | S. cerevisiae deletion strains, locus YBR160W, strain CDC28, active compounds read low 0.997 | S. cerevisiae deletion strains, locus YDL017W, strain CDC7, active compounds read low 1 | S. cerevisiae deletion strains, locus YDL028C, strain MPS1, active compounds read low 0.996 | [1] 1.01 | S. cerevisiae deletion strains, locus YDL108W, strain KIN28, active compounds read low 0.999 | S. cerevisiae deletion strains, locus YDL132W, strain cdc53, active compounds read low 0.99 | S. cerevisiae deletion strains, locus YDL214C, strain PRR2, active compounds read low 1.01 | S. cerevisiae deletion strains, locus YDR052C, strain DBF4, active compounds read low 1.01 | S. cerevisiae deletion strains, locus YDR054C, strain cdc34, active compounds read low 0.995 | S. cerevisiae deletion strains, locus YDR226W, strain ADK1, active compounds read low 1 | S. cerevisiae deletion strains, locus YDR477W, strain SNF1, active compounds read low 1.01 | S. cerevisiae deletion strains, locus YER123W, strain YCK3, active compounds read low 1.02 | S. cerevisiae deletion strains, locus YER133W, strain GLC7, active compounds read low 1.02 | S. cerevisiae deletion strains, locus YFL009W, strain cdc4, active compounds read low 0.992 | S. cerevisiae deletion strains, locus YFL029C, strain CAK1, active compounds read low 0.991 | S. cerevisiae deletion strains, locus YFR003C, strain YPI1, active compounds read low 1 | S. cerevisiae deletion strains, locus YFR019W, strain FAB1, active compounds read low 1 | S. cerevisiae deletion strains, locus YFR028C, strain CDC14, active compounds read low 0.997 | S. cerevisiae deletion strains, locus YGR040W, strain KSS1, active compounds read low 1 | S. cerevisiae deletion strains, locus YGR052W, strain FMP48, active compounds read low 1.18 | S. cerevisiae deletion strains, locus YGR092W, strain DBF2, active compounds read low 1 | [2] 1.15 | S. cerevisiae deletion strains, locus YHR079C, strain IRE1, active compounds read low 1.11 | S. cerevisiae deletion strains, locus YHR082C, strain KSP1, active compounds read low 1.18 | S. cerevisiae deletion strains, locus YHR205W, strain SCH9, active compounds read low 0.989 | S. cerevisiae deletion strains, locus YIL147C, strain SLN1, active compounds read low 1 | S. cerevisiae deletion strains, locus YJL095W, strain BCK1, active compounds read low 1.17 | S. cerevisiae deletion strains, locus YJL128C, strain PBS2, active compounds read low 0.954 | S. cerevisiae deletion strains, locus YJL157C, strain FAR1, active compounds read low 1.01 | S. cerevisiae deletion strains, locus YJR016C, strain ILV3, active compounds read low 1.01 | S. cerevisiae deletion strains, locus YJR066W, strain TOR1 (second series), active compounds read low 0.993 | S. cerevisiae deletion strains, locus YJR066W, strain TOR1, active compounds read low 1.21 | S. cerevisiae deletion strains, locus YKL048C, strain ELM1, active compounds read low 0.983 | S. cerevisiae deletion strains, locus YKL067W, strain YNK1, active compounds read low 1.01 | S. cerevisiae deletion strains, locus YKL101W, strain HSL1, active compounds read low 0.997 | S. cerevisiae deletion strains, locus YKL193C, strain SDS22, active compounds read low 1 | S. cerevisiae deletion strains, locus YKL203C, strain TOR2, active compounds read low 1.09 | S. cerevisiae deletion strains, locus YLR113W, strain HOG1, active compounds read low 1.07 | S. cerevisiae deletion strains, locus YLR133W, strain CKI1, active compounds read low 0.997 | S. cerevisiae deletion strains, locus YLR403W, strain SFP1, active compounds read low 0.999 | S. cerevisiae deletion strains, locus YML070W, strain DAK1, active compounds read low 1.01 | S. cerevisiae deletion strains, locus YMR001C, strain CDC5, active compounds read low 0.996 | S. cerevisiae deletion strains, locus YMR205C, strain PFK2 (second series), active compounds read low 1.01 | S. cerevisiae deletion strains, locus YMR277W, strain FCP1, active compounds read low 0.999 | S. cerevisiae deletion strains, locus YNL006W, strain LST8, active compounds read low 1 | S. cerevisiae deletion strains, locus YNL020C, strain ARK1, active compounds read low 0.988 | S. cerevisiae deletion strains, locus YNL161W, strain CBK1, active compounds read low 1 | S. cerevisiae deletion strains, locus YNL183C, strain NPR1, active compounds read low 1.15 | S. cerevisiae deletion strains, locus YNL207W, strain RIO2, active compounds read low 1.01 | S. cerevisiae deletion strains, locus YNL222W, strain SSU72, active compounds read low 0.998 | S. cerevisiae deletion strains, locus YNL307C, strain MCK1 (second series), active compounds read low 0.997 | S. cerevisiae deletion strains, locus YOL078W, strain AVO1, active compounds read low 0.995 | S. cerevisiae deletion strains, locus YOL136C, strain PFK27, active compounds read low 0.992 | S. cerevisiae deletion strains, locus YOR061W, strain CKA2, active compounds read low 0.986 | S. cerevisiae deletion strains, locus YOR119C, strain RIO1, active compounds read low 1.04 | S. cerevisiae deletion strains, locus YOR231W, strain MKK1, active compounds read low 1.1 | S. cerevisiae deletion strains, locus YOR329C, strain SCD5, active compounds read low 1 | S. cerevisiae deletion strains, locus YPL031C, strain PHO85, active compounds read low 1.01 | S. cerevisiae deletion strains, locus YPL153C, strain RAD53, active compounds read low 1.02 | S. cerevisiae deletion strains, locus YPL204W, strain HRR25, active compounds read low 1.01 | S. cerevisiae deletion strains, locus YPL209C, strain IPL1, active compounds read low 0.997 | S. cerevisiae deletion strains, locus YPL256C, strain CLN2, active compounds read low 1.11 | S. cerevisiae deletion strains, locus YPR025C, strain CCL1, active compounds read low 0.999 | S. cerevisiae deletion strains, locus YPR106W, strain ISR1, active compounds read low 0.992 | S. cerevisiae deletion strains, locus YPR111W, strain DBF20, active compounds read low 0.986 | S. cerevisiae deletion strains, strain NNK1, active compounds read low 0.994 | S. cerevisiae deletion strains, strain TSCII, active compounds read low 0.995
